From PubChem BioAssay AID1159580 (chemical genetic matrix, 2015)
Several values for one entry are separate records, joined by “and”; a condition that tells them apart may be missing. Equal entries are not always repeated. About 2,000 (36%) of roughly 5,500 compounds were called active. Not shown: some 18% with an inconclusive outcome. Rule as the data show it: active = normalized growth mostly below about 0.91 (no sharp cut-off); inconclusive = no clear call, values can overlap the other calls; inactive = mostly above about 0.92. The list shows a part of the results.

Test: chemical genetic growth profiling, strain panel (AID 1159580);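 also: tested at 20 µM; growth read once vehicle control cultures reached saturation at 30 °C; 1 = growth at the plate median or of vehicle wells; lower values mean less growth of the strain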
Details: S. cerevisiae deletion strains, growth OD

Measured: normalized growth

CCN(Cc1ccncc1)C(=O)C(CO)c1ccccc1 (stereo unspecified)
inactive: locus YAL013W, strain DEP1, active compounds read low 0.993 and 0.979 | locus YAL021C, strain ccr4, active compounds read low 1.04 | locus YAL026C, strain drs2, active compounds read low 1.03 | locus YAL030W, strain snc1, active compounds read low 1.02 | locus YAL040C, strain CLN3, active compounds read low 0.996 | locus YBL061C, strain skt5, active compounds read low 1.02 | locus YBR009C, strain hhf1, active compounds read low 1.03 | locus YBR021W, strain FUR4, active compounds read low 1.01 | locus YBR023C, strain chs3, active compounds read low 1.03 | locus YBR171W, strain sec66, active compounds read low 1.04 | locus YBR229C, strain ROT2, active compounds read low 0.996 | locus YBR231C, strain swc5, active compounds read low 1.03 | locus YBR279W, strain paf1, active compounds read low 1.01 | locus YCL011C, strain gbp2, active compounds read low 1.02 | locus YCL016C, strain dcc1, active compounds read low 1.03 | locus YCL029C, strain bik1, active compounds read low 0.973 | locus YCL061C, strain MRC1 (second series), active compounds read low 1.01 | locus YCL061C, strain MRC1, active compounds read low 1.03 | locus YCL069W, strain vba3, active compounds read low 1.03 | locus YCR088W, strain abp1, active compounds read low 1.02 | locus YDL005C, strain med2, active compounds read low 1.04 | locus YDL035C, strain GPR1, active compounds read low 1 | locus YDL040C, strain nat1, active compounds read low 1.02 | locus YDL074C, strain BRE1, active compounds read low 0.989 | locus YDL101C, strain DUN1, active compounds read low 0.987 | locus YDL134C, strain PPH21, active compounds read low 0.999 | locus YDL185W, strain tfp1, active compounds read low 0.964 | locus YDL192W, strain arf1, active compounds read low 0.976 | locus YDR001C, strain nth1, active compounds read low 1.02 | locus YDR069C, strain doa4, active compounds read low 1.04 | locus YDR101C, strain arx1, active compounds read low 0.985 | locus YDR137W, strain rgp1, active compounds read low 1.07 | locus YDR150W, strain NUM1, active compounds read low 0.994 | locus YDR159W, strain sac3, active compounds read low 1.03 | locus YDR162C, strain NBP2, active compounds read low 0.985 | locus YDR195W, strain ref2 1.02 | locus YDR297W, strain sur2, active compounds read low 1.02 | locus YDR318W, strain mcm21, active compounds read low 0.989 | locus YDR334W, strain swr1, active compounds read low 1.03 | locus YDR335W, strain msn5, active compounds read low 1.04 | locus YDR363W, strain ESC2, active compounds read low 0.991 | locus YDR388W, active compounds read low 0.993 | locus YDR392W, strain spt3, active compounds read low 0.987 | locus YDR502C, strain sam2, active compounds read low 1.01 | locus YEL003W, strain gim4, active compounds read low 1.01 | locus YEL037C, strain rad23, active compounds read low 1.02 | locus YEL061C, strain CIN8 (second series), active compounds read low 1.03 | locus YEL061C, strain CIN8, active compounds read low 0.995 | locus YER002W, strain NOP16, active compounds read low 0.994 | locus YER015W, strain faa2, active compounds read low 1.01 | locus YER016W, strain bim1, active compounds read low 1.03 | locus YER110C, active compounds read low 0.988 | locus YER111C, strain swi4, active compounds read low 1.03 | locus YER155C, strain BEM2 (second series), active compounds read low 1.03 | locus YER155C, strain BEM2, active compounds read low 0.994 | locus YER167W, strain BCK2, active compounds read low 0.989 | locus YFR010W, strain ubp6, active compounds read low 1.02 | locus YGL078C, strain dbp3, active compounds read low 1 | locus YGL086W, strain mad1, active compounds read low 1 | locus YGL167C, strain pmr1, active compounds read low 1.02 | locus YGL173C, strain kem1, active compounds read low 1.04 | locus YGL227W, strain vid30, active compounds read low 1.04 | locus YGL240W, strain doc1, active compounds read low 1.03 | locus YGL248W, strain PDE1, active compounds read low 1 | locus YGL253W, strain hxk2, active compounds read low 1.02 | locus YGR078C, strain PAC10, active compounds read low 0.989 | locus YGR135W, strain pre9, active compounds read low 0.994 | locus YGR229C, strain SMI1, active compounds read low 0.997 | locus YGR252W, strain gcn5, active compounds read low 1.11 | locus YHR013C, strain ard1, active compounds read low 1.05 | locus YHR027C, strain rpn1, active compounds read low 1.05 | locus YHR030C, strain SLT2, active compounds read low 0.981 and 1 | locus YHR079C, strain IRE1 (second series), active compounds read low 0.984 | locus YHR079C, strain IRE1, active compounds read low 0.989 | locus YHR094C, strain hxt1, active compounds read low 0.977 | locus YHR129C, strain ARP1, active compounds read low 0.993 | locus YHR142W, strain chs7, active compounds read low 1.02 | locus YHR200W, strain rpn10, active compounds read low 0.992 | locus YIL066C, strain RNR3, active compounds read low 0.997 | locus YIL073C, strain SPO22, active compounds read low 0.926 | locus YIL125W, strain kgd1, active compounds read low 0.984 | locus YIR030C, strain dcg1, active compounds read low 1 | locus YJL092W, strain hpr5, active compounds read low 1.02 | locus YJL095W, strain BCK1 (second series), active compounds read low 1.01 | locus YJL095W, strain BCK1, active compounds read low 0.972 and 1.01 | locus YJL115W, strain asf1, active compounds read low 1.04 | locus YJL129C, strain trk1, active compounds read low 1.04 | locus YJL134W, strain LCB3, active compounds read low 0.995 | locus YJL154C, strain vps35, active compounds read low 1.02 | locus YJL164C, strain tpk1, active compounds read low 1.02 | locus YJL166W, strain qcr8, active compounds read low 1.02 | locus YJL168C, strain set2, active compounds read low 0.983 | locus YJL187C, strain SWE1 (second series), active compounds read low 0.979 | locus YJL187C, strain SWE1, active compounds read low 1.02 | locus YJR043C, strain POL32, active compounds read low 0.988 | locus YJR066W, strain TOR1, active compounds read low 0.95
